Values joined by “and” are separate entries in the source; they are usually repeats but may differ in a detail not shown here. Identical values can stand only once. Inconclusive results are not listed. Some structures have more than one record in an assay (separate samples or runs), and their calls can disagree. Active and inactive are the calls of the source. Unless noted, the call rests on the fitted dose curve; in most records, active means well fitted curve in the direction sought with a large enough effect in the repeat runs; inconclusive means weak or mixed curves; inactive means no such curve, though single readings can be large; an effect the other way counts as inactive or inconclusive.
Columns and labels:
[1] = qHTS assay to identify small molecule antagonists of the estrogen related receptor (ERR) signaling pathway from Tox21 library - cell viability counter screen (AID 1224834); further: nearly all actives have a fitted effect of over 30% in size
In short: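 Compounds in DMSO were pinned onto ERR cells that had been incubated for 6 h, and the plates were held at 37 C for 17.5 h. CellTiter-Fluor reagent was then added and fluorescence was measured after 30 min.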

[2] = biological target: Luciferin 4-monooxygenase (Photinus pyralis) (UniProt P08659); test: qHTS assay to identify small molecule inhibitors of firefly luciferase (AID 1224835); further: nearly all actives have a fitted effect of over 25% in size
Luciferin 4-monooxygenase (Photinus pyralis), sequence (P08659 whole entry, looked up): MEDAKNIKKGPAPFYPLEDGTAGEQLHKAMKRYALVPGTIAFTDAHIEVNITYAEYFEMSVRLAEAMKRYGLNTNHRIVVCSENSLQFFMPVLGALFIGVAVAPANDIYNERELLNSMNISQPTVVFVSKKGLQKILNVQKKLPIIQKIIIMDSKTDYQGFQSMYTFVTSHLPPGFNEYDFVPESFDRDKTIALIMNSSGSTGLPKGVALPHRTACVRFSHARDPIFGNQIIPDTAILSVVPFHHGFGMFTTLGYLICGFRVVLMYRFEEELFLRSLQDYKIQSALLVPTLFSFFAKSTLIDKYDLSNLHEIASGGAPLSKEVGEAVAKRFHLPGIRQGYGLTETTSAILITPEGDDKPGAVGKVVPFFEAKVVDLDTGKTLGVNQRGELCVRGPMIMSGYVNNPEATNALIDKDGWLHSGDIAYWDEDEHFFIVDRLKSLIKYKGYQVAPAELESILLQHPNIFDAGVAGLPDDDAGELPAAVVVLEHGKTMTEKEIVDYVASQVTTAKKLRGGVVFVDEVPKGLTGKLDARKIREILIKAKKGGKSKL
In short: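 Quantitative HTS format; KM concentrations of both substrates. Purified P. pyralis FLuc activity quantified from luminescence images.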

[3] = qHTS assay to identify small molecule agonists of the constitutive androstane receptor (CAR) signaling pathway - cell viability counter screen (AID 1224836); further: nearly all actives have a fitted effect of over 45% in size
In short: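 Double-stable HepG2 hepatoma cells (hCAR plus CYP2B6-2.2kb) are treated for 23 h at 37 C with test compounds in 15-point concentration series. PK11195 at 0.75 uM final is co-added. Cell viability is quantified by CellTiter-Fluor.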

[4] = qHTS assay to identify small molecule antagonists of the constitutive androstane receptor (CAR) signaling pathway - cell viability counter screen (AID 1224837); further: nearly all actives have a fitted effect of over 45% in size
In short: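 Cells are seeded, rested 4 hr at 37 C/5% CO2, dosed with compound (15-point series) and 50 nM CITCO, incubated a further 23 hr, and then CellTiter-Fluor reagent is added before fluorescence is read. The line is HepG2 with stable hCAR and CYP2B6-2.2kb.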

[5] = biological target: Nuclear receptor subfamily 1 group I member 3 (Homo sapiens) (UniProt Q14994); test: qHTS assay to identify small molecule antagonists of the constitutive androstane receptor (CAR) signaling pathway (AID 1224838);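 further: HepG2 cells stably expressing hCAR with CYP2B6 luciferase reporter stimulated by CITCO; nearly all actives have a fitted effect of over 40% in size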
Nuclear receptor subfamily 1 group I member 3 (Homo sapiens), sequence (Q14994 whole entry, looked up): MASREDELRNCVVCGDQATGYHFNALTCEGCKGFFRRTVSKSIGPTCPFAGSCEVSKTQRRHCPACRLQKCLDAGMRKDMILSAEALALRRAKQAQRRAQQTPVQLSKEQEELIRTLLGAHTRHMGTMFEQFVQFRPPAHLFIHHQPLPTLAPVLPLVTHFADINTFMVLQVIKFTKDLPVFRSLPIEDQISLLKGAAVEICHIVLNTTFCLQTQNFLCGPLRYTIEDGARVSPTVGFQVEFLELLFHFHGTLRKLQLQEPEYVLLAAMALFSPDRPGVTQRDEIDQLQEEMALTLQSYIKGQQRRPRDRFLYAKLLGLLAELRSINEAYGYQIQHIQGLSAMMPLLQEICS
In short: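 Luminescence from a CYP2B6-2.2kb promoter reporter in hCAR-expressing HepG2 cells reflects CAR signaling. Cells received compounds at 15 concentrations and 50 nM CITCO (final), then incubated 24 h at 37 C/5% CO2.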

[6] = qHTS assay to identify small molecule antagonists of the estrogen related receptor signaling pathway with the pleiotropic PPARgamma coactivator (PGC) from Tox21 10K library - cell viability counter screen (AID 1224840; active means well fitted cell-killing curve with a large enough effect in the repeat runs, not every such curve was filed as active; further: nearly all actives have a fitted effect of over 40% in size)
In short: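 Cell viability is measured by CellTiter-Fluor fluorescence in PGC/ERR cells that receive compounds after a 6-hour attachment period and are then incubated 17.5 hours at 37 C.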

[7] = qHTS assay to identify small molecule agonists of the estrogen related receptor signaling pathway with the pleiotropic PPARgamma coactivator (PGC) from Tox21 10K library (AID 1224842); further: nearly all actives have a fitted effect of over 15% in size
In short: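 PGC/ERR reporter cells (NTP line) were seeded 2,000 per well, rested 6 h at 37 C/5% CO2, then pin-dosed with compounds in DMSO for 18 h at 37 C; luciferase read by One-Glo luminescence after 30 min at room temperature.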

[8] = biological target: Thyrotropin receptor (Homo sapiens) (UniProt P16473); test: qHTS assay to identify small molecule agonists of the thyroid stimulating hormone receptor (TSHR) signaling pathway (AID 1224843; calls by dose curve; further: nearly all actives have a fitted effect of over 45% in size)
Thyrotropin receptor (Homo sapiens), sequence (P16473 whole entry, looked up): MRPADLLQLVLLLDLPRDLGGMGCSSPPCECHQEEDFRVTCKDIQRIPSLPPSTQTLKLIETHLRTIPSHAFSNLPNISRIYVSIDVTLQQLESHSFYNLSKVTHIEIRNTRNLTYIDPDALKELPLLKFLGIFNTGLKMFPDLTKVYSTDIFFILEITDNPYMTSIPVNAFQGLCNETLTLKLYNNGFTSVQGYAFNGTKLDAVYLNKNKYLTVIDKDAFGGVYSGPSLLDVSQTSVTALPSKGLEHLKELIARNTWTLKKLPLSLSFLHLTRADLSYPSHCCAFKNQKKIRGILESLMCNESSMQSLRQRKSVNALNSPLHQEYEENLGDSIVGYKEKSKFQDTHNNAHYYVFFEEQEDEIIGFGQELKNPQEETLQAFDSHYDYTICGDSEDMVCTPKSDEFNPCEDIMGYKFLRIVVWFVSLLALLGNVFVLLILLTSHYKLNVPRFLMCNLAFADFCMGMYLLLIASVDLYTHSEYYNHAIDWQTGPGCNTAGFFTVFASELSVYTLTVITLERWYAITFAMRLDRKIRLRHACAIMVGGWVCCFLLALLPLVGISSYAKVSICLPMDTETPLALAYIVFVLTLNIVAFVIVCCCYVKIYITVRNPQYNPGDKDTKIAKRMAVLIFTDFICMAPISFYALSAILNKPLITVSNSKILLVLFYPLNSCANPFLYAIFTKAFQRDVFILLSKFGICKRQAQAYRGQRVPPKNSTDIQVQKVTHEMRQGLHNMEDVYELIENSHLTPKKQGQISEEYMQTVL
In short: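 Using 15 concentrations per compound in triplicate, cAMP production was monitored in TSHR-HEK293 cells after 30 min compound incubation at RT; HTRF reagents followed, with fluorescence intensity recorded after 1 h.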

[9] = qHTS assay to identify small molecule antagonists of the estrogen related receptor signaling pathway with the pleiotropic PPARgamma coactivator (PGC) from Tox21 10K library (AID 1224841; call rule not given here; further: actives are mostly falling curves and most rising ones were filed inactive; nearly all actives have a fitted effect of over 50% in size)
In short: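 Cells stably carrying the PGC/ERR reporter, seeded at 2,000 per well, received pin-transferred compounds 6 h post-plating. Exposure lasted 18 h at 37 C. Signal: One-Glo luminescence.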

[10] = biological target: Nuclear receptor subfamily 1 group I member 3 (Homo sapiens) (UniProt Q14994); test: qHTS assay to identify small molecule agonists of the constitutive androstane receptor (CAR) signaling pathway (AID 1224839); further: nearly all actives have a fitted effect of over 15% in size
In short: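 Readout: firefly luciferase luminescence via ONE-Glo. System: HepG2 double-stable for hCAR and CYP2B6-2.2kb. Conditions: 15-point compound titration, PK11195 at 0.75 uM final, 24 h incubation.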

Measured: Potency
Potency means the concentration at half of the fitted maximal effect.

S=c1[nH]c2ccccc2[nH]1
54.6 µM (active) and inactive: [5]
not listed: [8] | [9] | [10]
inactive: all other assays above

CCNc1nc(Cl)nc(NC(C)(C)C#N)n1
not listed: [7] | [9] | [10]
inactive: all other assays above

CSc1nc(NC(C)C)nc(NC(C)C)n1
not listed: [8] | [10]
inactive: all other assays above

CCCCC(C#N)(Cn1cncn1)c1ccc(Cl)cc1 (configuration not stated)
not listed: [6] | [8]
inactive: all other assays above

Cc1ccc([N+](=O)[O-])cc1
not listed: [7] | [9] | [10]
inactive: all other assays above

COP(=S)(OC)Oc1ccc(Sc2ccc(OP(=S)(OC)OC)cc2)cc1
31.7 µM (active) and inactive: [2]
not listed: [6] | [10]
inactive: all other assays above

CCOS(=O)(=O)OCC
54.5 µM (active) and inactive: [1]
not listed: [7] | [9] | [10]
inactive: all other assays above

N#CCCCCC#N
not listed: [6]
inactive: all other assays above

CCOP(=O)(OCC)OCC
not listed: [6] | [8] | [10]
inactive: all other assays above

CNC(=S)S
inactive: [1] | [2] | [3] | [4] | [5] | [6]

CCCCCCCC[N+](C)(CCCCCCCC)CCCCCCCC
inactive: [2]
active: [1] 17.2 µM and 1.72 µM and 21.7 µM | [3] 17.2 µM and 7.7 µM and 48.6 µM | [4] 19.3 µM and 13.7 µM and 17.2 µM | [5] 17.2 µM and 15.4 µM | [6] 9.67 µM and 1.37 µM and 13.7 µM

NC(=O)CN1CCCC1=O
not listed: [8] | [10]
inactive: all other assays above

OC(c1ccc(Cl)cc1)(c1cncnc1)c1ccccc1Cl (configuration not stated)
81.1 µM (active) and inactive: [2]
62.2 µM (active) and inactive: [5]
inactive: [3] | [10] | [7]
active: [1] 27.8 µM and 43.3 µM | [4] 55.4 µM
24.8 µM (active) and inactive: [9]

CCOP(=S)(OCC)SCSC(C)(C)C
not listed: [6] | [7] | [9]
inactive: all other assays above

O=[N+]([O-])/N=C1\NCCN1Cc1ccc(Cl)nc1
not listed: [10]
inactive: all other assays above

CC(C)(c1ccc(OCC2CO2)cc1)c1ccc(OCC2CO2)cc1 (configuration not stated)
69.5 µM (active) and inactive: [9]
not listed: [10]
inactive: all other assays above

CC(C)(O)C#N
inactive: [1] | [2] | [3] | [4] | [5] | [8]

CC(O)CN(CC(C)O)CC(C)O (configuration not stated)
not listed: [7] | [9] | [10]
inactive: all other assays above

CCCCOC(=O)COC(=O)c1ccccc1C(=O)OCCCC
active: [2] 12.6 µM and 35.6 µM
not listed: [8] | [10]
inactive: all other assays above

OCCOCCO
inactive: [1] | [2] | [3] | [4] | [5] | [6]

Brc1ccc(Br)cc1
not listed: [6] | [10]
inactive: all other assays above

ClC(Cl)(Cl)c1ccccc1
inactive: [1] | [2] | [3] | [4] | [5] | [6]

O=[N+]([O-])c1ccc(Nc2ccccc2)cc1
active: [1] 27.5 µM and 30.6 µM | [3] 48.9 µM | [4] 30.9 µM
not listed: [6] | [8]
inactive: all other assays above

Clc1ccc(C(Cl)(Cl)Cl)cc1
not listed: [5] | [6] | [10]
inactive: all other assays above

CCOP(=S)(OCC)SCn1c(=O)oc2cc(Cl)ccc21
inactive: [3] | [4] | [5] | [8]
active: [2] 38.2 µM

c1ccc2c(c1)Nc1ccccc1S2
inactive: [3] | [4] | [5] | [6] | [9] | [7]

CC(C)=CC1C(C(=O)OCN2C(=O)C3=C(CCCC3)C2=O)C1(C)C (configuration not stated)
inactive: [1] | [2] | [3] | [4] | [6] | [7]

Cl
inactive: [1] | [3] | [4]

O=S(=O)(O)C(F)(F)C(F)(F)C(F)(F)C(F)(F)C(F)(F)C(F)(F)C(F)(F)C(F)(F)F
inactive and 5.45 µM (active): [9]
active: [2] 75.8 µM and 71 µM
not listed: [5] | [10]
inactive: all other assays above

c1ccc(C2CO2)cc1 (configuration not stated)
inactive: [1] | [2] | [3] | [4] | [6] | [8]

CC(C)(c1ccccc1)c1ccc(O)cc1
inactive: [2] | [3] | [4] | [5] | [6]
active: [8] 60.6 µM and 54.5 µM

CCOP(=O)(O)OCC (tested in a mixture with another compound)
inactive: [2]
inactive and 54 µM (active): [1]
inactive and 60.6 µM (active): [6]

[Cl-].[Cl-].[Cl-].[Fe+3]
inactive: [1] | [3] | [4]

CCCCCCCCCCCCCl
inactive: [1] | [2] | [3] | [4] | [6] | [8]

N#Cc1nn(-c2c(Cl)cc(C(F)(F)F)cc2Cl)c(N)c1S(=O)C(F)(F)F (configuration not stated)
active: [1] 27.5 µM and 29.8 µM | [9] 7.74 µM and 21.1 µM
not listed: [3]
inactive: all other assays above

CC(C)(c1ccccc1)c1ccc(O)c(C(C)(C)c2ccccc2)c1
inactive: [2] | [7]
active: [1] 54 µM and 54.5 µM | [6] 54 µM and 54.5 µM | [9] 48.1 µM

Cc1cccc(N=Nc2ccc(N(C)C)cc2)c1
inactive: [5] | [9]
active: [1] 27.3 µM | [2] 456 nM and 894 nM | [3] 78.3 µM | [7] 1.56 µM and 2.73 µM

CC(C)COC(=O)c1ccccc1C(=O)OCC(C)C
inactive: [1] | [2] | [3] | [4] | [6] | [8]

CCN(CC)C(=O)C(C)Oc1cccc2ccccc12 (configuration not stated)
active: [10] 54.9 µM and 61.1 µM
inactive: [2] | [3] | [4] | [5] | [6]

COc1ccc(CO)cc1
inactive: [1] | [3] | [4] | [6] | [8]

CCC[CH2][Sn]([Cl])([Cl])[CH2]CCC
inactive: [10] | [7]
active: [1] 981 nM and 1.09 µM | [3] 0.874 µM | [4] 874 nM and 864 nM | [5] 552 nM and 686 nM | [9] 196 nM and 96.9 nM

O=C1C(Cl)=C(Cl)C(=O)c2ccccc21
inactive: [3] | [4] | [6] | [7]
active: [1] 61.3 µM and 54.5 µM | [2] 5.66 µM and 5.64 µM | [9] 34.5 µM and 19.3 µM

C[N+](C)(C)CC(=O)[O-]
inactive: [1] | [2] | [3] | [4] | [6]

C[N+](C)(C)CC(=O)O
inactive: [1] | [2] | [3] | [4] | [6]

COP(=S)(OC)SCn1nnc2ccccc2c1=O
inactive: [3] | [4] | [5] | [6] | [7]
active: [2] 39.1 µM and 39.9 µM | [9] 61.1 µM

CC(C)Nc1ccc(Nc2ccccc2)cc1
inactive and 19.3 µM (active): [7]
active: [1] 27.2 µM and 61.1 µM | [2] 31.6 µM and 35.6 µM | [4] 54.3 µM | [10] 13.6 µM and 27.3 µM | [6] 43.1 µM
54.3 µM (active) and inactive: [9]
inactive: [5]

CNC(=O)CSP(=S)(OC)OC
inactive: [1] | [3] | [4] | [5]

Nc1ccc([N+](=O)[O-])cc1N
inactive: [9] | [7]
active: [1] 48.5 µM and 24.3 µM | [2] 79.6 µM | [3] 48.5 µM | [4] 61.1 µM and 27.3 µM | [6] 43.2 µM

CCC1(c2ccc(N)cc2)CCC(=O)NC1=O (configuration not stated)
not listed: [5] | [8] | [10]
inactive: all other assays above

O=NN(c1ccccc1)c1ccccc1
inactive: [1] | [2] | [3] | [4] | [6] | [8]

COC(=O)Nc1nc2ccccc2[nH]1
inactive: [1] | [2] | [3] | [4] | [5] | [8]

CCNCC
not listed: [5] | [8] | [10]
inactive: all other assays above

O=C(O)CF
inactive: [1] | [2] | [3] | [4] | [8]

CC1=C(C(=O)Nc2ccccc2)SCCO1
active: [2] 36.2 µM and 44.8 µM
not listed: [5] | [8] | [10]
inactive: all other assays above

CN(C)c1ccccc1
not listed: [5] | [10]
inactive: all other assays above

Oc1ccc(Cl)cc1Cc1ccccc1
inactive: [2] | [3] | [4] | [5]
31 µM (active) and inactive: [10]

Clc1cccc(C(Cl)(Cl)Cl)n1
inactive: [1] | [2] | [3] | [4] | [6]

Source: PubChem BioAssay (Tox21)
